Assay results taken from PubChem BioAssay (EPA / NIEHS).
Where “and” joins values, the source holds several entries; their conditions need not be identical. Equal entries are not always repeated. Results filed as inconclusive are left out. A structure can be active in one record and inactive in another. Calls of active or inactive are those of the source. How the source made its calls, unless noted: active means hit-call score of the fitted dose curve at least 0.9, where 1 is the maximum; inconclusive means response in the unintended direction; inactive means score below 0.9.

How the values were obtained:
[1] = target: Peroxisome proliferator-activated receptor gamma (Homo sapiens) (UniProt P37231); experiment: NVS_NR_hPPARg: NovaScreen (NVS) Nuclear Receptor Binding Assay for human Peroxisome Proliferator-activated Receptor gamma (PPARg) (AID 2283370)
Chain of Peroxisome proliferator-activated receptor gamma (Homo sapiens) (P37231 whole entry, looked up, the tested form may be a part): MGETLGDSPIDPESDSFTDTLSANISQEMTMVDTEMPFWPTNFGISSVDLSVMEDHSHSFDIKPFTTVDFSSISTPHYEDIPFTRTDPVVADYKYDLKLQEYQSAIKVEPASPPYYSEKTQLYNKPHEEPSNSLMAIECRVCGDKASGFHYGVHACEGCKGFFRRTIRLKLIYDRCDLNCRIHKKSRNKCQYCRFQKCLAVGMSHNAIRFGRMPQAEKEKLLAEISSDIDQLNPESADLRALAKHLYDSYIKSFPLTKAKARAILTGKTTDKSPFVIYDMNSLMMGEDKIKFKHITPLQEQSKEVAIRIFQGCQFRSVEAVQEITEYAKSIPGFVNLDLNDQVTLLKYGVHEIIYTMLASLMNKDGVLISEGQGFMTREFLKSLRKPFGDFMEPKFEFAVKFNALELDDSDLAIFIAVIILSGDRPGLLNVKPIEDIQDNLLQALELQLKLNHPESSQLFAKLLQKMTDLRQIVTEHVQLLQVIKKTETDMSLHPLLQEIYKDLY
Summary of the method: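 Chemicals were tested first in duplicate at 25 uM, then in concentration series if active. Binding to cell-free PPARg protein was measured by fluorescence polarization after 2 h, with loss of signal scored against DMSO.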

[2] = target: human Dopamine Transporter (DAT), SLC6A3 (gene 6531) (UniProt Q01959); experiment: NVS_TR_hDAT: NovaScreen (NVS) Transporter Assay for human Dopamine Transporter (DAT) (AID 2283374);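 further: activity means loss of bound radioligand signal relative to DMSO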
Chain of human Dopamine Transporter (DAT), SLC6A3 (gene 6531) (Q01959 whole entry, looked up): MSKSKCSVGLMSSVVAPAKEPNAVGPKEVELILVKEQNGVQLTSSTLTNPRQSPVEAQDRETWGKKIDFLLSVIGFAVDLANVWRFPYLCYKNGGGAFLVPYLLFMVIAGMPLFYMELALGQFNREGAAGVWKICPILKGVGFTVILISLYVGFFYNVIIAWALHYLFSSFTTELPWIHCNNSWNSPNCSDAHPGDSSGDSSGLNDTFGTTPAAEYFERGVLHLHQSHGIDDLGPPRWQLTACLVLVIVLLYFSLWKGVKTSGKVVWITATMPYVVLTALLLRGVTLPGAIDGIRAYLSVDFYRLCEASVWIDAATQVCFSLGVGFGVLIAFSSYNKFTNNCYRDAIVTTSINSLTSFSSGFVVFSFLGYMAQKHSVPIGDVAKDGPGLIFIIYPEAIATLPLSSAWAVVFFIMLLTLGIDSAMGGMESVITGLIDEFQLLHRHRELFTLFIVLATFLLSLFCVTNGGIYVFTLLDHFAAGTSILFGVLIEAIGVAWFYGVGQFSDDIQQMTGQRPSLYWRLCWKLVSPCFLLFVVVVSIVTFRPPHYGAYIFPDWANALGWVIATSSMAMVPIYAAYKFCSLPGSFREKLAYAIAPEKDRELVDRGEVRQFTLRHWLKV
Summary of the method: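 Duplicate single-point screening at 25 uM preceded concentration-series follow-up of actives. Binding was measured by competitive displacement of a radioligand from DAT protein, filter-counted by scintillation 1 h after dosing. Decrease relative to DMSO taken as activity.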

[3] = target: human Norepinephrine Transporter (NET), SLC6A2 (gene 6530) (UniProt P23975); experiment: NVS_TR_hNET: NovaScreen (NVS) Transporter Assay for human Norepinephrine Transporter (NET) (AID 2283377);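 further: cell-free membrane protein extracted from CHO cells expressing human NET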;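 on AC50: displacement of radioligand from human NET seen as loss of scintillation signal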
Summary of the method: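 Single-concentration duplicate screen at 25 uM, then concentration-response for actives; displacement of specific radioligand from human NET in CHO membrane extracts, filter-based scintillation detection at 1 h relative to DMSO.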

[4] = target: mouse Estrogen Receptor alpha (Era), Esr1 (gene 13982) (UniProt P19785); experiment: NVS_NR_mERa: NovaScreen (NVS) Nuclear Receptor Binding Assay for mouse Estrogen Receptor alpha (Era) (AID 2283378);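 further: hit means loss of bound radioligand signal relative to DMSO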
Chain of mouse Estrogen Receptor alpha (Era), Esr1 (gene 13982) (P19785 whole entry, looked up): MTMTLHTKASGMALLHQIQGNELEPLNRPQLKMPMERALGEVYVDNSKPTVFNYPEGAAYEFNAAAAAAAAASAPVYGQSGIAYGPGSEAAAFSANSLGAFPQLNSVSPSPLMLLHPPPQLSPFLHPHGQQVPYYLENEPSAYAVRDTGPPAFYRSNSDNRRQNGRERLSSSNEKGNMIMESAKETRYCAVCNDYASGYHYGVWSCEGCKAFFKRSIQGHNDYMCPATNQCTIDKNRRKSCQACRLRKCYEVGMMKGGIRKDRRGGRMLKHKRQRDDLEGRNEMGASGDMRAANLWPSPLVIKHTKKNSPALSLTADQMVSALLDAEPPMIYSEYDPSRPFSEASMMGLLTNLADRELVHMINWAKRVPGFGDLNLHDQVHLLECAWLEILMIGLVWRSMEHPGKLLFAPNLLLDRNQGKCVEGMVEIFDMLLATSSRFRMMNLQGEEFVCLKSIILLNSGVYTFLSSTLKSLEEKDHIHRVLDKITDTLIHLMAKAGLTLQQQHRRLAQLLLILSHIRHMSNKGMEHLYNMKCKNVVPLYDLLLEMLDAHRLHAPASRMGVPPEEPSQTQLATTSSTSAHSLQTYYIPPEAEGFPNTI
Summary of the method: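 Extracted mouse Era incubated with tritiated or iodinated radioligand plus test chemical, 18 h. Bound fraction separated on filters, counted by scintillation. DMSO = negative control/baseline; duplicate single-point at 25 uM, then concentration-response follow-up.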

[5] = target: Estrogen receptor (Homo sapiens) (UniProt P03372); experiment: OT_ERa_GFPERaERE_0480: Odyssey Thera (OT) 8-hour HeLa Transcription Induction Assay for Estrogen Receptor (AID 2283381; active means hit-call score of the fitted dose curve at least 0.9, where 1 is the maximum; inactive means score below 0.9)
Chain of Estrogen receptor (Homo sapiens) (P03372 whole entry, looked up): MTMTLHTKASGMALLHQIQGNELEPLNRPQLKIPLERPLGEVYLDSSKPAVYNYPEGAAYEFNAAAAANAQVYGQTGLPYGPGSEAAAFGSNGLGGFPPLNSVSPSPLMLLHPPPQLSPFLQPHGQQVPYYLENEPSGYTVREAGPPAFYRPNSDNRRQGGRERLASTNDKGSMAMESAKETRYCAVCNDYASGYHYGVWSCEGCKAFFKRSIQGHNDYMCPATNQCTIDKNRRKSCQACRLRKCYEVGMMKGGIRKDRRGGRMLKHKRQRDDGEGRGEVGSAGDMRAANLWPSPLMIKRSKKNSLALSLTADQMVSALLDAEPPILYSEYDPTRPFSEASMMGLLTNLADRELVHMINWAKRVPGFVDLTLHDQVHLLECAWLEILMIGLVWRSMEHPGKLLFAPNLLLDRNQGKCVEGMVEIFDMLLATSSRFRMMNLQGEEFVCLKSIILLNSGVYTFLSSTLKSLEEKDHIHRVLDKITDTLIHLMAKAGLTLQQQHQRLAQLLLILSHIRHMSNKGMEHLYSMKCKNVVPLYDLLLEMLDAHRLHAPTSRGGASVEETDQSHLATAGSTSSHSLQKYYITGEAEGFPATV
Summary of the method: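 An 8 h HeLa transcription-induction format with a GFP reporter under ERE control, read by fluorescence microscopy; single endpoint fitted positively with DMSO as baseline.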

[6] = target: Estrogen receptor (Homo sapiens) (UniProt P03372); experiment: OT_ERa_GFPERaERE_0120: Odyssey Thera (OT) 2-hour HeLa Transcription Induction Assay for Estrogen Receptor (AID 2283382)
Summary of the method: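 Two-hour compound treatment of HeLa cells preceded microscopy imaging of an inducible fluorescent reporter. Image-based quantification gave one endpoint, analysed for signal increase relative to DMSO controls.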

[7] = target: Bile acid receptor (Homo sapiens) (UniProt Q96RI1); experiment: OT_FXR_FXRSRC1_0480: Odyssey Thera (OT) 8-hour HEK293T Protein-Complementation Assay for Farnesoid X receptor/SRC-1 Co-activator (AID 2283383)
Chain of Bile acid receptor (Homo sapiens) (Q96RI1 whole entry, looked up): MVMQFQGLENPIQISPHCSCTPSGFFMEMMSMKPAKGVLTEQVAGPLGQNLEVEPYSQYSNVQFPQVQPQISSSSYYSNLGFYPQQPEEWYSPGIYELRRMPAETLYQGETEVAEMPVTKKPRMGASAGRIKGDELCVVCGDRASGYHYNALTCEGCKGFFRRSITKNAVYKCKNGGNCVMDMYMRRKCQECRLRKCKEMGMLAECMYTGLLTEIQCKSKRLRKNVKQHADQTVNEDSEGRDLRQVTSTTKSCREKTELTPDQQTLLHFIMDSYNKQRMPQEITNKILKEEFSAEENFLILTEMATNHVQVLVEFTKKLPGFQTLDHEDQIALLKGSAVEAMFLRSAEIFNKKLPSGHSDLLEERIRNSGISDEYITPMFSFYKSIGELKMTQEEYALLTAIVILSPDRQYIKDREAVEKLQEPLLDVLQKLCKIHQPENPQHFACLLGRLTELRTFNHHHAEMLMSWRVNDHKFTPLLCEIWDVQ
Summary of the method: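 Readings were taken 8 h after dosing HEK293T cells in a split-reporter complementation format pairing FXR with SRC-1. Increased fluorescence relative to DMSO-treated wells defined activity.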

[8] = target: Bile acid receptor (Homo sapiens) (UniProt Q96RI1); experiment: OT_FXR_FXRSRC1_1440: Odyssey Thera (OT) 24-hour HEK293T Protein-Complementation Assay for Farnesoid X receptor/SRC-1 Co-activator (AID 2283384)
Summary of the method: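 Single endpoint, analysed for increased fluorescence against DMSO controls. HEK293T cells carrying FXR and SRC-1 linked to complementary reporter halves were exposed to chemicals for 24 h before reading.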

[9] = target: Retinoic acid receptor RXR-alpha (Homo sapiens) (UniProt P19793); experiment: OT_NURR1_NURR1RXRa_0480: Odyssey Thera (OT) 8-hour HEK293T Protein Complementation Assay for Nurr1/retinoid X receptor (RXR) (AID 2283385)
Chain of Retinoic acid receptor RXR-alpha (Homo sapiens) (P19793 whole entry, looked up, the tested form may be a part): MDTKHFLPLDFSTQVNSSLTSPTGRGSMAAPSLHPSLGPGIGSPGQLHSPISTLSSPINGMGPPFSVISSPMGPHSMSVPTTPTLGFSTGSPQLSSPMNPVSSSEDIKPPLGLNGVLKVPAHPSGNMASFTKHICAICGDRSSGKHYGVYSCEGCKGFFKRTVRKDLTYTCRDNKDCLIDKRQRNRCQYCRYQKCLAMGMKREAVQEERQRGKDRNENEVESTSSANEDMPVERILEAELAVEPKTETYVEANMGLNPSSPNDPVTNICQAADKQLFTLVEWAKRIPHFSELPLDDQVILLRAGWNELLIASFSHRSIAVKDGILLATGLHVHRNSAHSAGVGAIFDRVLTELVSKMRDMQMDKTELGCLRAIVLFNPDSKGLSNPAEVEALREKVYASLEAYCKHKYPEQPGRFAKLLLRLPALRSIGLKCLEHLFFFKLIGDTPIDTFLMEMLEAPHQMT
Summary of the method: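 Gain in fluorescent complementation signal over DMSO, measured 8 hours after chemical dosing of human kidney HEK293T cells, indicated enhanced Nurr1–RXRα association.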

[10] = target: Retinoic acid receptor RXR-alpha (Homo sapiens) (UniProt P19793); experiment: OT_NURR1_NURR1RXRa_1440: Odyssey Thera (OT) 24-hour HEK293T Protein Complementation Assay for Nurr1/retinoid X receptor (RXR) (AID 2283386)
Summary of the method: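 Cell-based binding reporter: HEK293T cells, 24 h exposure, fluorescence-detected fragment complementation, DMSO as baseline.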

[11] = target: Peroxisome proliferator-activated receptor gamma (Homo sapiens) (UniProt P37231); experiment: OT_PPARg_PPARgSRC1_0480: Odyssey Thera (OT) 8-hour Protein-Complementation Assay for Peroxisome Proliferator-activated Receptor Gamma / SRC-1 Co-activator (AID 2283387);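 further: nuclear to cytoplasmic split Venus YFP fluorescence ratio reporting PPARg SRC-1 interaction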
Summary of the method: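 Read-out: 488 nm N/C fluorescence ratio from complemented Venus YFP fragments, ≥350 cells per image, gain-of-signal fitted against DMSO baseline. Fusions of PPARg/SRC-1 with IFP1/IFP2 expressed transiently in HEK293T; compounds applied 8 h.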

[12] = CEETOX_H295R_11DCORT: CeeTox H295R High-throughput Steroidogenesis Assay for 11-Deoxycortisol (11DCORT) (AID 2283432; active means hit-call score of the fitted dose curve at least 0.9, where 1 is the maximum; inactive means score below 0.9); details: actives raise or lower the signal
Summary of the method: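 H295R cells; 10 uM forskolin prestim 48 h; compound in 0.1% DMSO 48 h; media extracted with MTBE; 11-deoxycortisol by LC-MS/MS, 7-point standard curve; gain/loss vs DMSO baseline; viability by MTT in same wells.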

[13] = CEETOX_H295R_OHPREG: CeeTox H295R High-throughput Steroidogenesis Assay for OH-Pregnenolone (OHPREG) (AID 2283434; active means hit-call score of the fitted dose curve at least 0.9, where 1 is the maximum; inactive means score below 0.9); details: actives raise or lower the signal
Summary of the method: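 Secreted 17alpha-hydroxypregnenolone measured by HPLC-MS/MS after liquid-liquid extraction. Human adrenal H295R cells received 48 h forskolin (10 uM) stimulation before 48 h chemical exposure at 0.1% final DMSO; MTT viability in same wells; bidirectional fit against DMSO.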

[14] = target: Norway rat Vesicular Monoamine Transporter (VMAT2), neurotransmitter transporter, Slc18a2 (gene 25549) (UniProt Q01827); experiment: NVS_TR_rVMAT2: NovaScreen (NVS) Transporter Assay for Norway rat Vesicular Monoamine Transporter (VMAT2), neurotransmitter transporter (AID 2283376);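 further: actives lower the bound radioligand signal below the DMSO level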
Summary of the method: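 Using rat forebrain membranes, specific radioligand binding to VMAT2 was measured by filtration and scintillation counting after 1 hour. Chemicals screened at 25 uM in duplicate, actives retested in concentration series, DMSO baseline.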

[15] = target: Estrogen receptor beta (Homo sapiens) (UniProt Q92731); experiment: OT_ER_ERbERb_1440: Odyssey Thera (OT) 24-hour HEK293T Protein-Complementation Assay for Estrogen Receptor-beta/-beta Homodimer (AID 2283380);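 further: fluorescence gain from ER beta LBD homodimer complementation read by laser scanning cytometry; scored as signal increase over DMSO baseline for both agonists and antagonists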
Chain of Estrogen receptor beta (Homo sapiens) (Q92731 whole entry, looked up, the tested form may be a part): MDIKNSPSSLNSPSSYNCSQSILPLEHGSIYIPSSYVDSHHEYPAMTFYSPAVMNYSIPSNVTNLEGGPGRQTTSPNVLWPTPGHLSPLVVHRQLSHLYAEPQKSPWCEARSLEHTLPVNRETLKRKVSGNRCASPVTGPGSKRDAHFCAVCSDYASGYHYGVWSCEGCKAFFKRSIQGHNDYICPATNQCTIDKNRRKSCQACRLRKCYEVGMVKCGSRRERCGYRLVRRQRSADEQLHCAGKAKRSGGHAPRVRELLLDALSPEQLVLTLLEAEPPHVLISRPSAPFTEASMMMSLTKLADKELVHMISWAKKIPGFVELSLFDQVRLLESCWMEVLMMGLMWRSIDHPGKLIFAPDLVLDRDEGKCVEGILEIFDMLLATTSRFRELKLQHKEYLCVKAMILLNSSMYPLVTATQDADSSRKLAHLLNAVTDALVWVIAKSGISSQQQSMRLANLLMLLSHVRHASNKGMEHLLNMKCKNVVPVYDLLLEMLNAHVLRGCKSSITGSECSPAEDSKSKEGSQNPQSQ
Summary of the method: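 Fluorescence increase, nuclear for agonists or whole-cell for antagonists, relative to DMSO vehicle, quantified by laser scanning cytometer after fixation and Draq5 staining. Readout from 24 h treatment of HEK293T cells carrying complementation-paired ER beta LBD (aa 310-547).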

[16] = target: Peroxisome proliferator-activated receptor gamma (Homo sapiens) (UniProt P37231); experiment: OT_PPARg_PPARgSRC1_1440: Odyssey Thera (OT) 24-hour Protein-Complementation Assay for Peroxisome Proliferator-activated Receptor Gamma/ SRC-1 Co-activator (AID 2283388);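 further: nuclear to cytoplasmic ratio of reconstituted Venus YFP fluorescence in fixed imaged cells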
Summary of the method: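 Protein-fragment complementation between PPARg and coactivator SRC-1 was measured by fluorescence imaging in transiently transfected HEK293T cells after 24 h treatment. Signal was quantified as N/C ratio in the 488 nm channel, with DMSO as negative control.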

[17] = target: Agonist Androgen Response Element (ARE), AR (gene 367) (UniProt P10275); experiment: OT_AR_ARELUC_AG_1440: Odyssey Thera (OT) 24-hour CHO-K1 Luciferase Assay for Agonist Androgen Response Element (ARE) (AID 2283379)
Chain of Agonist Androgen Response Element (ARE), AR (gene 367) (P10275 whole entry, looked up): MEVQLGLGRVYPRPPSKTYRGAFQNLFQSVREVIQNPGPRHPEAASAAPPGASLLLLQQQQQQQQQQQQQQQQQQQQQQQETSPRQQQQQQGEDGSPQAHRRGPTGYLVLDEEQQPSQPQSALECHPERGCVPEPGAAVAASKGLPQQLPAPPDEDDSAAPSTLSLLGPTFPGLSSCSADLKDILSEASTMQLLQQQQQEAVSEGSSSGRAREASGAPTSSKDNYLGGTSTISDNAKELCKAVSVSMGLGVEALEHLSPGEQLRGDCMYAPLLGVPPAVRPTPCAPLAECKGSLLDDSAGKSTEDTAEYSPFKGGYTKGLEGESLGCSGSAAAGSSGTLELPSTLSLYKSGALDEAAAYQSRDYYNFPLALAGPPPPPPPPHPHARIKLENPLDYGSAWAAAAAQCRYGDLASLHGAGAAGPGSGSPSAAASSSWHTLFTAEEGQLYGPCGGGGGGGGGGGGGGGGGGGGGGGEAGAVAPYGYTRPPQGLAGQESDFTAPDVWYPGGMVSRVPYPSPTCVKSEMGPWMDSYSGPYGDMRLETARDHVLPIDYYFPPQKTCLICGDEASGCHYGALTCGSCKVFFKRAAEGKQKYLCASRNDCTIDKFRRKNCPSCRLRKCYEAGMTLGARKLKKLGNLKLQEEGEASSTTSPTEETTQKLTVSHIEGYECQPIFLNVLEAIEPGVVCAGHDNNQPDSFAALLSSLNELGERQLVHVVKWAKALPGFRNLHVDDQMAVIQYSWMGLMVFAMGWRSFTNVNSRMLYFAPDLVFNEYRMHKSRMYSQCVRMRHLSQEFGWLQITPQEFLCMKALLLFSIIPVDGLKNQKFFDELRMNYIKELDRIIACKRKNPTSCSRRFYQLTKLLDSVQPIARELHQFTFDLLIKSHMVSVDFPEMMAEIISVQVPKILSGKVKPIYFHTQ
Summary of the method: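 Readout: luciferase bioluminescence from CHO-K1 ARE-luc cells, measured 24 h post-dosing; agonism = increased mean luminescence vs DMSO controls, fitted in positive direction.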

[18] = test system: rat Norepinephrine Transporter (NET), gene 83511; experiment: NVS_TR_rNET: NovaScreen (NVS) Transporter Assay for rat Norepinephrine Transporter (NET) (AID 2283373)
Summary of the method: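 Competitive radioligand displacement at the rat NET using forebrain membrane preparations, 1 h incubation, filter-based scintillation readout. Primary testing in duplicate at a single 25 uM concentration; confirmed actives retested across concentrations.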

[19] = target: human Serotonin Transporter (SERT), SLC6A4 (gene 6532) (UniProt P31645); experiment: NVS_TR_hSERT: NovaScreen (NVS) Transporter Assay for human Serotonin Transporter (SERT) (AID 2283372)
Summary of the method: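 Human platelet membrane preparation; displacement of radioligand from serotonin transporter measured after 1 h by filtration and scintillation counting. Single 25 uM duplicate screen, then concentration series for actives, with DMSO as negative baseline.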

[20] = target: rat Serotonin Transporter (SERT), Slc6a4 (gene 25553) (UniProt P31652); experiment: NVS_TR_rSERT: NovaScreen (NVS) Transporter Assay for rat Serotonin Transporter (SERT) (AID 2283375)
Summary of the method: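 Filtration-based radiodetection quantified loss of specific radioligand binding in rat forebrain membranes after 1 hour of chemical exposure, relative to DMSO. Chemicals were first tested in duplicate at 25 uM.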

Measured: AC50

C=CCC1=C(C)C(OC(=O)C2C(C=C(C)C)C2(C)C)CC1=O (stereo not drawn)
active: [1] 39.1 µM | [2] 7.76 µM and 487 nM and 23.7 µM | [7] 14.9 µM | [8] 75 µM | [9] 31.2 µM and 33.1 µM | [10] 84.5 µM and 83.5 µM
inactive: [1] | [2] | [3] | [4] | [5] | [6] | [9] | [10] | [11] | [12] | [13]

CCCCC(CC)COC(=O)c1ccccc1C(=O)OCC(CC)CCCC (stereo not drawn)
inactive: [1] | [14] | [15] | [5] | [6] | [7] | [8] | [9] | [10] | [11] | [16]

O=C(O)COc1nc(Cl)c(Cl)cc1Cl
inactive: [1] | [5] | [6] | [7] | [9] | [10] | [11]

CCNc1nc(Cl)nc(NCC)n1
inactive: [1] | [15] | [5] | [6] | [7] | [8] | [9] | [10] | [11] | [12] | [13]

Cc1ccc(-c2c(Cl)nc(C#N)n2S(=O)(=O)N(C)C)cc1
inactive: [1] | [17] | [15] | [5] | [6] | [7] | [8] | [9] | [10] | [11]

CC1=C(C(=O)Nc2ccccc2)SCCO1
active: [18] 8.37 µM | [2] 9.69 µM | [3] 11.6 µM
not listed: [1] | [4] | [14] | [16] | [19] | [20]
inactive: all other assays above

COC(=O)c1ccccc1C(=O)OC
inactive: [1] | [4] | [15] | [5] | [6] | [7] | [8] | [9] | [10] | [11]

O=C(Nc1ccccc1)Nc1ccnc(Cl)c1
active: [14] 6.12 µM
inactive: [19] | [20] | [17] | [5] | [6] | [8] | [11]

CCCCOC(=O)c1ccccc1C(=O)OCCCC
active: [4] 25 µM | [15] 33.4 µM and 37.5 µM and 31.9 µM | [5] 34.7 µM and 31.9 µM and 23.8 µM | [6] 30.6 µM and 20.8 µM and 24.9 µM
inactive: [1] | [2] | [4] | [9] | [10] | [11]
